Activity calls are given as the source filed them.
Legend:
[1] = binders of probe aFSTL3 on microarray, primary screen, stem cell growth factor project, biochemical, small-molecule microarray, fluorescence 635/667 (AID 1064); conditions: higher = more signal;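 note: measures binding of the biotinylated anti-FSTL3 antibody to printed compounds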
[2] = binders from COS7 lysate, DM2A8 probe, primary screen, torsin A project, cell lysate, small-molecule microarray, fluorescence 635/667 (AID 1065); conditions: higher = more signal, COS7 lysate expressing mutant human TOR1A
[3] = binders of probe aFGF2 on microarray, primary screen, stem cell growth factor project, biochemical, small-molecule microarray, fluorescence 635/667 (AID 1067); conditions: higher = more signal;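 note: measures binding of biotinylated aFGF2 protein to printed compounds on slides; z-score merges feature fluorescence and signal-to-noise across triplicate slides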
[4] = binders of probe aFGF10 on microarray, primary screen, stem cell growth factor project, biochemical, small-molecule microarray, fluorescence 635/667 (AID 1071); conditions: higher = more signal;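 note: score merges 667 nm spot intensity and signal to noise from triplicate slides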
[5] = target: Neurogenic locus notch homolog protein 2 (Homo sapiens) (UniProt Q04721); test: Notch2 binders on small-molecule microarrays, primary screen, biochemical, small-molecule microarray, 635 nm fluorescence, stem cell growth factors (AID 1073); conditions: Notch2 binding, higher = more signal
[6] = target: Pro-neuregulin-1, membrane-bound isoform (Homo sapiens) (UniProt Q02297); test: NRG1 binders on small-molecule microarrays, primary screen, psychiatric disease protein project, biochemical, small-molecule microarray, fluorescence 635/667 (AID 1075); conditions: NRG1 binding, 635 nm fluorescence, higher = more signal;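 note: score combines 667 nm spot fluorescence with signal to noise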
[7] = system: Neuregulin-1 EGF-like domain; test: binders of neuregulin-1 EGF-like domain, primary screen, biochemical, small-molecule microarray, 635 nm fluorescence (AID 1081); conditions: small-molecule microarray binding, higher = more signal;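 note: binding of the protein to compounds printed on small-molecule microarray slides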
[8] = FRG1 promoter luciferase signal modulators, primary screen, FRG1 inhibition for FSHD, cell-based, C2C12 myotubes, firefly/Renilla luciferase, luminescence (AID 1084); conditions: higher = more signal, called active from +8 up or from −8 down
[9] = binders of probe aFST on microarray, primary screen, stem cell growth factor project, biochemical, small-molecule microarray, fluorescence 635/667 (AID 1086); conditions: higher = more signal;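 note: score merges 667 nm fluorescence with signal-to-noise of each printed compound spot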
[10] = binders of probe aHhip on microarray, primary screen, stem cell growth factor project, biochemical, small-molecule microarray, fluorescence 635/667 (AID 1087); conditions: higher = more signal;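 note: score merges spot fluorescence at 667nm with spot signal to noise ratio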
[11] = system: PRMT1 (protein arginine N-methyltransferase 1); test: PRMT1 binders on small-molecule microarrays, primary screen, biochemical, small-molecule microarray, 635 nm fluorescence (AID 1088); conditions: small-molecule microarray binding, higher = more signal;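 note: binding of Prmt1 protein to compounds spotted on small-molecule microarray slides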
[12] = yeast growth modulation, basal conditions, primary screen, YJM789 clinical isolate, OD600, 24 h (AID 1089);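 note: growth of clinical yeast isolate S. cerevisiae YJM 789 seeded 1000 cells per well; test concentration not given here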; conditions: S. cerevisiae YJM789 growth, higher = more signal, called active from +8 up or from −8 down
[13] = fission yeast growth modulation, primary screen, strain 972, OD600, 24 h, no modulator (AID 1090);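 note: basal condition with compound alone and no growth modifier present; test concentration not given here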; conditions: S. pombe 972 growth, higher = more signal, called active from +8 up or from −8 down
[14] = S. cerevisiae growth modulation with rapamycin, primary screen, strain BY4716, OD600, 96 h (AID 1091); conditions: higher = more signal, called active from +8 up or from −8 down; note: test concentration not given here
[15] = target: Torsin-1A-interacting protein 2 (Homo sapiens) (UniProt Q8NFQ8); test: LULL1 binders on small-molecule microarray, primary screen, cell lysate, human LULL1 lysate, 635/667 nm fluorescence (AID 1092); conditions: hLULL1 lysate binding, 635 nm fluorescence, higher = more signal;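 note: probe is lysate of COS7 cells overexpressing human LULL1; score merges per-feature 667 nm fluorescence with signal-to-noise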
[16] = E. coli growth modulation, two-sided OD650, primary screen, E. coli filamentation project, strain DRC41, 24 h (AID 1093); conditions: OD650, 24 h, higher = more signal, called active from +8 up or from −8 down;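 note: MC1000 strain lacking acrAB efflux and sulA so SOS filamentation is blocked; test concentration not given here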
[17] = small-molecule microarray binders of probe aLefty2, primary screen, biochemical, biotinylated probe, 635/667 nm fluorescence (AID 1094); conditions: higher = more signal;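 note: score merges spot fluorescence near 667 nm with spot signal-to-noise ratio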
[18] = system: Noggin (protein binding on small-molecule microarray); test: Noggin binders on small-molecule microarray, primary screen, biochemical, 635/667 nm fluorescence (AID 1095); conditions: 635 nm fluorescence, higher = more signal;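 note: score merges 667 nm feature fluorescence with signal to noise over triplicate slides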
[19] = target: Neurogenic locus notch homolog protein 3 (Homo sapiens) (UniProt Q9UM47); test: NOTCH3 binders on small-molecule microarray, primary screen, biochemical, 635/667 nm fluorescence (AID 1096); conditions: NOTCH3 binding, 635 nm fluorescence, higher = more signal
[20] = small-molecule microarray binders of probe aEGFR, primary screen, biochemical, biotinylated probe, 635/667 nm fluorescence (AID 1097); conditions: higher = more signal;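 note: probe is a biotinylated anti-EGFR antibody binding compounds printed on slides; score combines fluorescence near 667 nm and signal to noise of each spot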

Neurogenic locus notch homolog protein 2 (Homo sapiens), sequence (Q04721 whole entry, looked up, canonical isoform): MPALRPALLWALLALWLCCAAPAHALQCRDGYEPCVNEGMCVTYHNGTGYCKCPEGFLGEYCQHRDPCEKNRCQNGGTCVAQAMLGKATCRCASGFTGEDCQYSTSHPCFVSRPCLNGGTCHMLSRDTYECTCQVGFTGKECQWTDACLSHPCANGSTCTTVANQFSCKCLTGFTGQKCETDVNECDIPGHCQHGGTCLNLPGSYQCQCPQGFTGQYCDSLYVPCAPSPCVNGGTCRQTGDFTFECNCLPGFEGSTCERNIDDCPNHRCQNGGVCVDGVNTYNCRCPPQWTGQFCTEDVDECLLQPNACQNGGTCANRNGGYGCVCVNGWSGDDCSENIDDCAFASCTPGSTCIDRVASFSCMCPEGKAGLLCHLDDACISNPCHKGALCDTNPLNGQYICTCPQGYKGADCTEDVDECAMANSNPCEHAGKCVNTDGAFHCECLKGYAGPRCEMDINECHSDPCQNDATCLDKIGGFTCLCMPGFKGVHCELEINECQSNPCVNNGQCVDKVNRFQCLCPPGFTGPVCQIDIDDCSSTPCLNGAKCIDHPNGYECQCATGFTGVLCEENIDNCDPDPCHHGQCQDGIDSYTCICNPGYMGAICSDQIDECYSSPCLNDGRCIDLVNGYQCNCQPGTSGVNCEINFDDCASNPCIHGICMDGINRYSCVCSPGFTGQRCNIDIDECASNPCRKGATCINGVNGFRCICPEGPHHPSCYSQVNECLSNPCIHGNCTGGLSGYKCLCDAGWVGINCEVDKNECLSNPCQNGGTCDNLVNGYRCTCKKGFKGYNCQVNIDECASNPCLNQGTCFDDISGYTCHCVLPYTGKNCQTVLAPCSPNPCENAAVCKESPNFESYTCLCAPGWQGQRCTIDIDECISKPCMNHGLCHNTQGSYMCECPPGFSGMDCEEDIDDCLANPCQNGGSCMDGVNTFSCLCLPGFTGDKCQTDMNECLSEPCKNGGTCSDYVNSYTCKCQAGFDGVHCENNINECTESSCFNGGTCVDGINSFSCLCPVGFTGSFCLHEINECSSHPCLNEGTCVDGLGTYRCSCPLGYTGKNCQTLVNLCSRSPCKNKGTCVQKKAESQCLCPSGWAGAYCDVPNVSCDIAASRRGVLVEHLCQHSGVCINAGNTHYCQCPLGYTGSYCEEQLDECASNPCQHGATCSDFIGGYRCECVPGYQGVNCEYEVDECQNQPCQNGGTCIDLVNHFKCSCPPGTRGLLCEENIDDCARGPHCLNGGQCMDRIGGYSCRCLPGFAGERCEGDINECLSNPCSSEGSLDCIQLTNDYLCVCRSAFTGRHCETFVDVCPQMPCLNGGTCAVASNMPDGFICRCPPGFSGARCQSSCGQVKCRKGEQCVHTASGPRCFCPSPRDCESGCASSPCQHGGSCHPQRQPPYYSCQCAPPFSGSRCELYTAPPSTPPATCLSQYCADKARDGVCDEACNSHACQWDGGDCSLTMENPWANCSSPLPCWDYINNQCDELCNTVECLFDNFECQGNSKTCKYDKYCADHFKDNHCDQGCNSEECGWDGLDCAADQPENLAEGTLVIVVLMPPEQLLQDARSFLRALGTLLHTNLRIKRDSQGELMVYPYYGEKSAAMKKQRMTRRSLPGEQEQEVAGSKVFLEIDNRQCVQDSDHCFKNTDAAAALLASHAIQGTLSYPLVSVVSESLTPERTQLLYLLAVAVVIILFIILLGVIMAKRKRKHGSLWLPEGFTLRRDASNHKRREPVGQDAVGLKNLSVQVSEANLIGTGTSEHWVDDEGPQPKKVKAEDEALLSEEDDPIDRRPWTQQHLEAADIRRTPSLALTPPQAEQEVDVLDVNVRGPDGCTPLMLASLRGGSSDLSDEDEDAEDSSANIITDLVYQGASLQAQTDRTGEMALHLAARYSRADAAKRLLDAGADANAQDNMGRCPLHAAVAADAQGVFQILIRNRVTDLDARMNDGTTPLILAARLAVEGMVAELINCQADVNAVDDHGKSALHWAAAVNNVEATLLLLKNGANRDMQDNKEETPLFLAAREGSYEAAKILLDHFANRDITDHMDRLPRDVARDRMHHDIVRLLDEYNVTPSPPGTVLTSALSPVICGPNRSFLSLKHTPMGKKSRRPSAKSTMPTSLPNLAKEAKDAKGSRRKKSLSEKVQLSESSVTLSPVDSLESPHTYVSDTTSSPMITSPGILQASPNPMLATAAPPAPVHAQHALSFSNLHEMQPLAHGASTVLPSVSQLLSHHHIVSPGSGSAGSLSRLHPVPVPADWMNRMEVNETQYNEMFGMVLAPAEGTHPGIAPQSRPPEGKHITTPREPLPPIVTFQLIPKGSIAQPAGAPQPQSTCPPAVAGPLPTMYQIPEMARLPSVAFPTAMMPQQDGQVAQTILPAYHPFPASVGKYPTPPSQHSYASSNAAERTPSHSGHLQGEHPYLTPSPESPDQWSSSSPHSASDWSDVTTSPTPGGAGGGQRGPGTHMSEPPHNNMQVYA
Neurogenic locus notch homolog protein 3 (Homo sapiens), sequence (Q9UM47 whole entry, looked up): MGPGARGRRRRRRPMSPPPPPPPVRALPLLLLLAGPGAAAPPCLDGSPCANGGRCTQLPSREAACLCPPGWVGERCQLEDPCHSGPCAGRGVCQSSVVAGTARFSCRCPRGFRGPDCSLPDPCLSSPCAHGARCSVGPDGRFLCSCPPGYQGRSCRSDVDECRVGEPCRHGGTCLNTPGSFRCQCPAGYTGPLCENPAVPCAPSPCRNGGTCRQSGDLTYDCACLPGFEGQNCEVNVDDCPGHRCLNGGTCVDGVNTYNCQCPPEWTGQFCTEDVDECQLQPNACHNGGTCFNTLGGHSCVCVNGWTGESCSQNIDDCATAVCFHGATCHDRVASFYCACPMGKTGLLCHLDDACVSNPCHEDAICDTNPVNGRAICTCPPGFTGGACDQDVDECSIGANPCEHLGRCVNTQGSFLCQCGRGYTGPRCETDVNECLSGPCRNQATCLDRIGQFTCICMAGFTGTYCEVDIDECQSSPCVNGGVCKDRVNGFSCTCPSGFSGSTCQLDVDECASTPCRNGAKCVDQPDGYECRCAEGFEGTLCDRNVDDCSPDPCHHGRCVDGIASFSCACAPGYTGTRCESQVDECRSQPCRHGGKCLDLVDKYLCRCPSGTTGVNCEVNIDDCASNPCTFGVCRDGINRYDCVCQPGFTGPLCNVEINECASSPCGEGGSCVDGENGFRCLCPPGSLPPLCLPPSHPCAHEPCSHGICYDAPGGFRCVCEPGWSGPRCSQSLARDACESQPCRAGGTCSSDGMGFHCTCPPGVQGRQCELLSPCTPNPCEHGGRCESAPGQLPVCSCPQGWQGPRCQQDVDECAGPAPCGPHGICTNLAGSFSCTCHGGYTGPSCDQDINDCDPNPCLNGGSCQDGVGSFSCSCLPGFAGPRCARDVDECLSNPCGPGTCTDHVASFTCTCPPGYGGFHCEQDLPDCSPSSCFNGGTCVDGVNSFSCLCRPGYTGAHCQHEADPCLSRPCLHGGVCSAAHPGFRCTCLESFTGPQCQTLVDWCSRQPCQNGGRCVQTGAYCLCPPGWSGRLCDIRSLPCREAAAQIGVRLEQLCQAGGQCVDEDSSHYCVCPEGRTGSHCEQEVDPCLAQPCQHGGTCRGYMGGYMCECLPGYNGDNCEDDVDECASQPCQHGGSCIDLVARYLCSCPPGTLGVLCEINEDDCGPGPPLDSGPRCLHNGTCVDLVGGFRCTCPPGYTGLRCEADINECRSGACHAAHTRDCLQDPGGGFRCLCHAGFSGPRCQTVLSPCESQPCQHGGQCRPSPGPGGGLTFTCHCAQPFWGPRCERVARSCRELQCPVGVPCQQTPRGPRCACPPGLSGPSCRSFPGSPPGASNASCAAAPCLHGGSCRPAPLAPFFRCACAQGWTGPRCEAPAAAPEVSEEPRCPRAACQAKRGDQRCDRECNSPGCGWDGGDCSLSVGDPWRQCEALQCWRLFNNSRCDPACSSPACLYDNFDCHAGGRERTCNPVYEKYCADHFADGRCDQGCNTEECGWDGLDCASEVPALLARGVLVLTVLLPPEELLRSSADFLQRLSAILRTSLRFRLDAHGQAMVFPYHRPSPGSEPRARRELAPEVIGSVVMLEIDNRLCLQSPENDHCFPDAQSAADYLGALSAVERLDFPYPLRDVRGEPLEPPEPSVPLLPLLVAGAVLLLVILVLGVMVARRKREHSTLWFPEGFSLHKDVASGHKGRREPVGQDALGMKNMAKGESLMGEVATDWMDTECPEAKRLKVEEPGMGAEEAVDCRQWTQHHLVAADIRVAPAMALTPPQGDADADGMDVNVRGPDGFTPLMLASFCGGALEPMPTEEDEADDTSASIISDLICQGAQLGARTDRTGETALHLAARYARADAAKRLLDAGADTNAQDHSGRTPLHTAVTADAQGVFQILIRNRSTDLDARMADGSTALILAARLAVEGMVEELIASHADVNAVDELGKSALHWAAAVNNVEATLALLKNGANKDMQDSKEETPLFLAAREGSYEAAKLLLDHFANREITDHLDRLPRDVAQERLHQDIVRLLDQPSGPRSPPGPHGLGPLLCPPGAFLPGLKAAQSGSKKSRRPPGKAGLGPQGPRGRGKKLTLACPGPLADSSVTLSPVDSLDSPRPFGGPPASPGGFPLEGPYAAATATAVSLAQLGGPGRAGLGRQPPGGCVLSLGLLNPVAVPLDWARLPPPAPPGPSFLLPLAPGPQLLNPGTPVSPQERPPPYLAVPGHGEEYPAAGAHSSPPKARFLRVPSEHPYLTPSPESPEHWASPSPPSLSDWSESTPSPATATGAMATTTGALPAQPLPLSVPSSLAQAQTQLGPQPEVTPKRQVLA

Structure (SMILES)	composite z-score [1]	composite z-score [2]	composite z-score [3]	composite z-score [4]	composite z-score [5]	composite z-score [6]	composite z-score [7]	z-score [8]	composite z-score [9]	composite z-score [10]	composite z-score [11]	z-score [12]	z-score [13]	z-score [14]	composite z-score [15]	z-score [16]	composite z-score [17]	composite z-score [18]	composite z-score [19]	composite z-score [20]
CCCCC=C[C@@H](NC(=O)OCc1ccccc1Cl)c1ccccc1	0.983	0.199	0.583	0.711	1.59	1.51	1.19	1.31 (inactive)	2.81	0.996	1.48	0.952 (inactive)	1.18 (inactive)	2.28 (inactive)	2.9	-1.48 (inactive)	1.09	1.34	1.02	0.98
C=C(COC)/C(=C/C[C@H](OC(=O)c1ccncc1)c1ccc(CO)o1)c1cnc2ccccc2c1	0.138	0.47	-0.124	0.741	1.21	0.98	1.14	1.29 (inactive)	-0.0236	-0.113	1.54	0.685 (inactive)	-0.694 (inactive)	0.662 (inactive)	1.34	-0.148 (inactive)	-0.114	0.84	1.09	-0.0805
C=CCOC(=O)[C@@H]1[C@H]2C(=O)O[C@H](c3ccccc3)[C@H](c3ccccc3)N2[C@H](c2ccc(OCCOC(=O)[C@@H]3C[C@@H]4C(=O)N[C@@H](CCCC[N+](C)(C)C)C(=O)N4[C@@H]3c3ccc(O)cc3)cc2)[C@@]12C(=O)Nc1ccc(I)cc12	-0.106	0.956	-0.0005	0.884	0.617	1.2	1.38	3.51 (inactive)	-0.0446	-0.16	1.53	0.954 (inactive)	-1.48 (inactive)	1.02 (inactive)	2.21	-0.0235 (inactive)	-0.103	0.989	1.07	-0.0006
O=C1N(CCS(=O)(=O)c2ccccc2)c2ccccc2[C@H]2OC(c3ccc(OCCCO)cc3)=N[C@@]12Cc1ccccc1	0.529	0.756	0.0918	0.102	0.918	-0.0845	1.29	-0.375 (inactive)	0.772	-0.0663	1.55	0.28 (inactive)	-0.0472 (inactive)	5.03 (inactive)	2.36	0.611 (inactive)	0.507	1.56	1.1	0.263
O=C1N(Cc2ccccc2)c2ccccc2C[C@]12N=C(c1ccc(OCCCO)cc1)O[C@@H]2c1ccccc1	0.0854	0.278	-0.125	0.576	0.699	0.888	1.09	-0.724 (inactive)	-0.0607	-0.0994	1.21	1.1 (inactive)	0.6 (inactive)	5.61 (inactive)	2.42	0.316 (inactive)	0.102	0.885	1.03	-0.0549
COc1cc(C(O)C2C=CC3C(=O)N(C)C(=O)C3N2Nc2ccccc2)cc(OC)c1OC (stereo not given)	1.3	0.723	0.341	0.602	1.25	1.83	1.35	-0.818 (inactive)	1.53	0.592	1.33	0.0446 (inactive)	-0.549 (inactive)	-0.299 (inactive)	3.62	0.238 (inactive)	0.581	-0.339	1.11	0.197
O=C1C2C=CC(C(O)c3ccco3)N(Nc3ccccc3F)C2C(=O)N1c1ccccc1 (stereo not given)	-0.111	-0.501	0.134	0.458	1.02	1.32	0.894	0.793 (inactive)	0.931	-0.173	-0.281	0.252 (inactive)	0.512 (inactive)	-0.119 (inactive)	2.46	-1.47 (inactive)	0.0686	-0.221	0.569	-0.0435
Cc1ccc(F)cc1S(=O)(=O)N[C@@H]1CCN(Cc2ccc(Br)cc2)C1	-0.414	0.673	-0.23	-0.207	0.414	-0.107	0.035	-2.08 (inactive)	0.258	-0.0994	-0.268	-1.47 (inactive)	-17.4 (active)	-1.73 (inactive)	-1.04	-1.12 (inactive)	-0.161	1.21	0.895	-0.0455
COc1ccc([Si](C)(C)[C@@H]2[C@@H](CCO)O[C@]3(C(=O)N(Cc4ccccc4)c4ccc(N5C(=O)c6cccc7cccc5c67)cc43)[C@H]2C)cc1	0.107	-0.908	-0.0729	-0.086	-0.0923	0.367	0.609	0.0135 (inactive)	-0.175	-0.271	0.473	0.849 (inactive)	1.97 (inactive)	37.1 (active)	0.984	0.89 (inactive)	-0.186	-0.129	-0.0162	-0.177
COCCOC(=O)N1C(=O)[C@@]2(c3ccccc31)[C@H](C(=O)NC[C@H](O)c1ccccc1)[C@H]1C(=O)O[C@H](c3ccccc3)[C@H](c3ccccc3)N1[C@@H]2c1ccc(O)cc1	-0.19	0.23	0.0017	0.941	1.55	0.57	1.25	-0.677 (inactive)	0.839	0.689	1.53	0.787 (inactive)	0.259 (inactive)	2.83 (inactive)	3.01	1.14 (inactive)	-0.109	0.915	1.05	0.569
